From PubChem BioAssay AID743201 (The Scripps Research Institute Molecular Screening Center, 2013)
Out of some 1,500 compounds screened, about 420 (28%) were called active. Rule as the data show it: active = inhibition above about 9.5%; inactive = the rest. Not all results are given here.

Assay: cytotoxicity in LD9 cells, cytotoxicity control for cell surface PrPc inhibitor project, cell-based, luminescence, high throughput (AID 743201)
Settings: luminescence viability, at 13.8 µM, stronger effect = higher value

| SMILES | inhibition |
| --- | --- |
| Cc1cc2ccccc2n1CCNC(=O)COc1ccc2ccccc2c1 | 3.16% (inactive) |
| CCc1nc(SCC(=O)NNC(=O)c2ccc(C)cc2)c2ccccc2n1 | -9.92% (inactive) |
| Cc1[nH]n(-c2ccccc2)c(=O)c1/C=N/NC(=O)c1ccoc1C | 21.3% (active) |
| COc1cc(-n2c(=S)[nH]c3ccc(C)cc3c2=O)c(Cl)cc1Cl | -3.19% (inactive) |
| COC(=O)CSc1nc(C2CC2)nc2ccccc12 | 2.09% (inactive) |
| CC(=O)c1nc(N2C(=O)C3CC=C(C)CC3C2=O)sc1C (stereo not drawn) | -5.65% (inactive) |
| N#C/C=C1\Sc2ccccc2C(=O)N1CC(=O)N1CCN(S(=O)(=O)c2ccccc2)CC1 | -0.34% (inactive) |
| CCCCCCCCn1c2c(c(=N)c3c1CCC3)CCCC2 | 27.8% (active) |
| Cc1nc(/N=C(\N)NC(=O)NC2CCCCC2)nc2ccccc12 | 13.3% (active) |
| CCCOc1ccc(C2C(C(=O)c3ccc(C)o3)=C(O)C(=O)N2CCCn2ccnc2)cc1 (stereo not drawn) | -8.43% (inactive) |
| Cc1cccc(CS(=O)(=O)c2ncc(Cl)c(C(=O)Nc3ccc(F)cc3)n2)c1 | 97.1% (active) |
| CCCCCCCCCCCCn1ccc(=N)cc1 | 33.6% (active) |
| COc1cccc2sc3cc(NCC[C@@H]4CCCN4C)ccc3c(=O)c12 | 3.87% (inactive) |
| Fc1ccc2[nH]c3c(N4CCSCC4)ncnc3c2c1 | 49.1% (active) |
| COC(=O)Cc1[nH]n(-c2nc3ccccc3s2)c(=O)c1C(C)=Nc1ccc(OC)cc1 | -5.36% (inactive) |
| COc1ccc(OC)c(NC(=O)c2cc(-c3cc(F)ccc3OCC3CCCO3)n[nH]2)c1 (stereo not drawn) | 6.36% (inactive) |
| COc1ccc2c(Cl)c(-c3nnco3)sc2c1 | 0.91% (inactive) |
| CO[C@H]([C@H](C)/C=C/N(C)C=O)[C@@H](C)C(=O)CC[C@H](C)[C@H](O)[C@H](C)[C@H]1OC(=O)/C=C/C(C)=C/[C@H](O)[C@H](OC)C[C@@H]2C=CC[C@@H](C[C@H](OC)[C@@]3(CO3)[C@@H](OC)C[C@@H](OC)[C@@H]1C)O2 | 22.6% (active) |
| O=C(Oc1ccccc1)Oc1ccc2c(c1)oc(=O)c1ccccc12 | -2.43% (inactive) |
| O=C(Nc1ccc(C2CC2(Cl)Cl)cc1)c1cccc([N+](=O)[O-])c1 (stereo not drawn) | 22.1% (active) |
| Cn1c(=S)sc2ccc3ccccc3c21 | -9.96% (inactive) |

| SMILES | inhibition |
| --- | --- |
| CC1(C)Cc2ccccc2-c2[nH]c(=S)[nH]c(=O)c21 | 0.24% (inactive) |
| Cc1sc2ncnc(SCC(=O)Nc3ccc(CN4CCCC4)cc3)c2c1C | 4.39% (inactive) |
| COc1ccc(S(=O)(=O)N2CCOCC2)cc1NC(=O)CSc1ncnc2ccccc12 | -10% (inactive) |
| CN1/C(=C\C(=O)c2oc3ccccc3c2N)C(C)(C)c2ccccc21 | 7.55% (inactive) |
| O=C(Cc1ccccc1)Nc1cccc(NC(=O)c2ccccc2)c1 | -4% (inactive) |
| Cc1ccc(CSc2ccc(S(=O)(=O)N3CCCCC3)cn2)cc1 | -3.1% (inactive) |
| CCC(C)(O)C(=O)OC1C(=O)OC2CC3C(C)=CC(=O)C(O)C3(C)C3C4(O)OCC23C1C(C)C4O (stereo not drawn) | 31.5% (active) |
| O=C(Nc1cccn(Cc2ccccc2Cl)c1=O)NC1CCCCC1 | -0.08% (inactive) |
| COc1ccc(NC(=O)COC(=O)CNC(=O)C2CCCCC2)cc1 | -1.65% (inactive) |
| O=C(CC(O)(C(F)(F)F)C(F)(F)F)Nc1ccc(Cl)c(Cl)c1 | 59.4% (active) |
| CCCCC(=O)NC(c1ccc(OC)c(OC)c1)c1ccc2cccnc2c1O (stereo not drawn) | 34.6% (active) |
| C=CCNC(=O)CSc1nc2scc(-c3ccco3)c2c(=O)n1CC=C | -1.71% (inactive) |
| CC(=O)N1CCCc2cc(S(=O)(=O)N3CCCC(C(=O)N4CCN(c5cccc(Cl)c5)CC4)C3)ccc21 (stereo not drawn) | 24.1% (active) |
| NC(=O)C1CCN(Cc2nc3c(Br)cc(Br)cc3c(=O)[nH]2)CC1 | -0.26% (inactive) |
| O=C(Nc1ccc(N2CCN(C(=O)c3ccccc3)CC2)c(Cl)c1)c1cccnc1 | 10.4% (active) |
| COc1ccc(C(=O)Nc2nc(-c3ccc(S(=O)(=O)N4CCOCC4)cc3)cs2)cc1 | 24.7% (active) |
| N#Cc1c(-c2cccs2)nc(SCC(=O)c2ccc(Br)cc2)[nH]c1=O | -2.36% (inactive) |
| CCc1c(C)nc2cc(-c3cccs3)[nH]n2c1=O | -5.48% (inactive) |
| O=C1CCCC2=C1C(c1cccs1)n1nc(SCc3ccccc3)nc1N2 (stereo not drawn) | -3.22% (inactive) |
| O=c1[nH]cccc1-c1nc2ccccc2n1Cc1ccc(Cl)cc1 | 18% (active) |
| O=C(COC(=O)c1ccccc1SCC(=O)NC1CCCCC1)NC1CCCCC1 | -4.15% (inactive) |

| SMILES | inhibition |
| --- | --- |
| CC(=O)N1CCCc2cc(S(=O)(=O)N3CCCC(C(=O)NCc4ccc(Cl)cc4)C3)ccc21 (stereo not drawn) | 4.27% (inactive) |
| CC(=O)c1sc2nc(SCC(=O)N3CCCCC3)[nH]c(=O)c2c1C | -4.99% (inactive) |
| Cc1ccc(Oc2cnn(-c3ccccc3)c(=O)c2Br)cc1 | -5.84% (inactive) |
| FC(F)(F)c1cccc(NC(=S)OC2CCC23CCC(c2ccccc2)CC3)c1 (stereo not drawn) | 6.03% (inactive) |
| CN(C)CCNC(=O)c1ccc(Cl)c2cc3ccccc3nc12 | 62.4% (active) |
| CCOC(=O)c1c(C)[nH]c(=S)c(C#N)c1-c1ccccc1 | -0.71% (inactive) |
| Cc1ccnc(NC(=O)C2CCN(S(=O)(=O)c3c(C)c(C)cc(C)c3C)CC2)c1 | -5.26% (inactive) |
| O=C(NC(Nc1nc2ccc([N+](=O)[O-])cc2s1)(C(F)(F)F)C(F)(F)F)c1ccccc1 | 60.2% (active) |
| O=C(c1ccc(F)cc1)c1cn(Cc2ccc(F)cc2)c2cc3c(cc2c1=O)OCCO3 | 0.17% (inactive) |
| CCOC(=O)c1c(-c2ccccc2)oc2cc(Br)c(O)cc12 | -6.88% (inactive) |
| CC(=O)N1c2ccc(S(=O)(=O)N3CCCC(C(=O)Nc4cccc(F)c4)C3)cc2CC1C (stereo not drawn) | 10.8% (active) |
| CC(=O)Nc1cccc(OCC(=O)/C=C2\N(C)c3ccccc3C2(C)C)c1 | 13.8% (active) |
| N#Cc1ccc(OCC(=O)Nc2nc(-c3ccccn3)cs2)cc1 | 6.29% (inactive) |
| Cc1ccsc1C(=O)OCC(=O)Nc1cccc(F)c1 | -2.87% (inactive) |
| CCCCNc1c(-c2cccc(Sc3ccc(OC)cc3)c2)nc2ccccn12 | 17.3% (active) |
| Cc1cccc(NC(=O)c2nc(S(=O)(=O)Cc3ccccc3)ncc2Cl)c1 | 88.2% (active) |
| O=C(/C=C/c1ccc([N+](=O)[O-])o1)NNC(=O)c1ccc(F)cc1 | 81% (active) |
| Cc1ccc(NC(=O)c2sc3nc(N)c(C#N)cc3c2N)cc1 | 14.7% (active) |
| Cc1ccc(CNC(=O)Nc2nnc([C@H]3C[C@H](O)[C@@H](CO)O3)s2)cc1 | -1.07% (inactive) |
| Cc1cc2cc(CNC(=O)c3ccc(S(=O)(=O)N4CCOCC4)cc3)ccc2[nH]1 | -3.01% (inactive) |
| CCCc1nc(SCC(=O)Nc2ccc(S(=O)(=O)N(C)C)cc2)c2ccccc2n1 | 11.4% (active) |
